Screening results as filed in PubChem.
In the library only some 6.6% were active in any assay of this set; here they are far more common.
KB-V1 MDR tox – kills drug-selected multidrug resistant KB-V1 cells; Potency, µM (doses to about 46.1 µM), actives largely listed as cytotoxic; 3.4% of 400,000 active; KB-V1 MDR cells viability, CellTiter-Glo, 72 h; also: % is scaled to controls: 0 for no effect and ±100 for the full control effect; nearly all actives have a fitted effect of over 60% in size
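KB-V1 MDR subline cells in DMEM (phenol-red free, 10% FBS) exposed to compounds in qHTS concentration series for 72 h at 37 degrees C. Viability read by CellTiter-Glo luminescence; concentration-effect curves fitted after normalization and correction.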
HepG2 tox – counter-screen for TGF-b inhibitors: cytotoxicity in HepG2 cells; HepG2 CAGA-GFP viability, ATP luminescence, 18 h; Potency, µM (top dose mostly 46.1 µM), inactives show top-dose activity change, negative = cytotoxicity, actives largely listed as cytotoxic; 0.76% of 410,000 active
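HepG2 CAGA-GFP cells (1000/well, DMEM with 1% FBS) received compound, then TGF-beta at 500 pg/mL final, and were incubated 18 hours at 37 degrees C. Viability was read by CellTiter-Glo luminescence. Media-only wells were set as complete cell-killing and DMSO as no toxicity.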
HT1080NT lethal – kills 2HG-producing HT-1080-NT fibrosarcoma cells; 1.6% of 360,000 active; Potency, µM (highest dose often 46.1 µM), for inactives: at the top dose activity, negative = less viability, most hits filed as cytotoxic; HT-1080-NT fibrosarcoma viability, CellTiter-Glo ATP luminescence, 48 h;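 also: NT is the 2HG producing partner of a matched IDH1 knockdown line; 0% = DMSO-treated cells and -100% = media-only wells without cells; nearly all actives have a fitted effect of over 55% in size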
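HT-1080-NT; 750 cells/well; 5% FBS RPMI; 48 h compound, 37 degrees C; CellTiter-Glo luminescence; curve fitting and curve-class assignment.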
TGFb SMAD3 inh – blocks TGF-b signaling; HepG2 CAGA-GFP TGF-b/SMAD3 reporter, GFP fluorescence, 18 h; TGF-beta stimulated, 500 pg/mL final; Potency, µM (top dose mostly 46.1 µM), inactives show at the top dose activity, negative = inhibition, actives largely listed as inhibitors; 1.2% of 410,000 active; AID 588855; also: % is scaled to controls: 0 for no effect and ±100 for the full control effect; nearly all actives have a fitted effect of over 65% in size
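HEPG2 CAGA-GFP, 1000 cells/well; 2 h settle, 37 C; cpd via pin tool; TGF-b 500 pg/mL final; 18 h, 37 C; GFP imaging ex488/em500-530; %Activity normalised to -TGF-b and +DMSO controls; CRC fit, curve class.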
KB-3-1 cytotox – KB-3-1 parental cell cytotoxicity; AID 1347075; KB-3-1 viability, CellTiter-Glo ATP luminescence, 72 h; Potency, µM (highest dose often 46.1 µM), usual class: cytotoxic; 1.4% of 400,000 active; also: % is scaled to controls: 0 for no effect and ±100 for the full control effect; nearly all actives have a fitted effect of over 60% in size
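Screening of KB-3-1 cells (DMEM, 10% FBS, phenol-red free) ran from lowest to highest compound concentration; after 72 h at 37 °C viability was read luminescently and curves fitted.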
HT1080 IDH1KD tx – kills HT-1080 cells with IDH1 knockdown; HT-1080 IDH1 knockdown viability, ATP luminescence, 48 h; 2% of 360,000 active; Potency, µM (highest dose often 46.1 µM), for inactives: at the highest dose activity, negative = toxicity, usual class: cytotoxic;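 also: 0% = DMSO wells and -100% = cell-free medium wells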
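Cytotoxicity counter-line: IDH1KD HT-1080, 48 h, CellTiter-Glo. Curves classed by r2, magnitude and activity.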
* hit, by the source's call; i = inactive; ? = inconclusive; . = no result shown. Calls follow the shape of the dose curve; as a rule, active = well fitted curve in the direction sought with a large enough effect; inconclusive = small, poorly fitted or top-dose-only effect, or another doubt; inactive = no such curve, though single readings can be large; an effect the other way counts as inactive or inconclusive. Potency is read from the fitted curve at half-maximal effect.

SMILES | KB-V1 MDR tox | HepG2 tox | HT1080NT lethal | TGFb SMAD3 inh | KB-3-1 cytotox | HT1080 IDH1KD tx
NC(N)=Nc1ccc(/C=C2\C=Cc3ccccc32)cc1 | i | -106.5% | . | 15.8µM* | i | .
Oc1cc(OCc2ccccc2)ccc1-c1[nH]ncc1-c1ccccc1 | i | 20µM* | 16.4µM* | ? | i | 23.1µM*
CCOC(=O)c1c(NC(=O)/C=C/C(=O)O)sc(C)c1-c1ccc(Cl)cc1 | i | 17.8µM* | ? | ? | ? | 23.1µM*
CCc1cc(C(=O)N(C)CC(=O)Nc2c(Cl)cccc2Cl)sc1C | 18.4µM* | -8.2% | 4.4% | 0.9% | i | 8.9%
CCCCNC(=O)C1(C)CCN1C(=O)c1oc2ccccc2c1C (stereo not given) | i | 3.4% | 21.6% | 5.9% | i | 0.7%
COc1cccc(CN(CCC(C)C)S(=O)(=O)c2cc(Br)ccc2Br)c1 | ? | -33.7% | -4.1% | ? | i | -1.6%
O=S(=O)(c1cccc(NC(=S)N2CCN(c3ccc(F)cc3)CC2)c1)C(F)F | i | -12.3% | 1.7% | ? | i | -10.5%
COC(=O)c1c(NC(=O)C(C)C)sc2c1C(C(=O)OC)CC2 (stereo not given) | 13µM* | -30.2% | -3.6% | -17.6% | ? | -14.5%
CCOC(=O)c1ccc(NC(=O)C2CCN(S(=O)(=O)Cc3ccccc3)CC2)cc1 | i | -15.1% | . | 3.4% | i | .
COc1ccccc1N1CCN(C(=O)c2cc(-c3ccc(C)c(F)c3)on2)CC1 | . | 8.1% | . | . | . | .
COc1ccc(Nc2cc(C)c3cc(NC(=O)COc4cccc(C)c4)ccc3n2)cc1 | i | -34.2% | . | ? | ? | .
S=C1SCN(Cc2cccnc2)CN1Cc1cccnc1 | ? | -98.3% | 7.31µM* | ? | ? | 6.51µM*
NNC(=O)c1ccc(S(=O)(=O)N2CCc3ccccc32)cc1 | i | 2.2% | -5.8% | -15.7% | i | -12.3%
COc1ccc(/C=C/C(=O)N(C)CC(=O)Nc2cccc(F)c2)cc1S(=O)(=O)N1CCCCC1 | i | 4.6% | -28.3% | 1.9% | 20.6µM* | ?
CCCCNc1c(-c2ccc(OC)c(SC(C)CC)c2)nc2cnccn12 (stereo not given) | ? | -77.2% | -8.1% | ? | ? | 0.2%
CCOC(=O)c1nc(S(C)(=O)=O)ncc1N1CCOCC1 | i | -1.9% | -1.9% | 4.1% | i | 0.5%
Cc1c(C(=O)Nc2ccc3c(c2)OCCO3)sc2ncnc(N3CCCCC3C)c12 (stereo not given) | ? | 9.0% | -3.1% | ? | 18.4µM* | -27.8%
Cc1ccc(CNC(=O)CSC2=Nc3ccccc3N=C(c3ccc(F)cc3)C2)cc1 | i | 4.3% | . | ? | i | .
CC(=O)N(Cc1ccc(F)cc1)c1cccc(C)c1C | ? | -2.5% | 0.2% | -4.6% | i | -13.4%
CCC(=O)Nc1nc(CC(=O)Nc2ccccc2)cs1 | 25.9µM* | -35.7% | 1.0% | ? | i | -1.6%
Oc1ccc(C[C@@H](CN2CCCC2CN2C(=S)NC[C@@H]2Cc2ccccc2)N2C[C@H](Cc3ccccc3)N(CC3CCCCCC3)C2=S)cc1 (stereo not given in full) | ? | . | -3.5% | . | i | -14.6%
CN(c1ccccc1)S(=O)(=O)c1cccc(NC(=O)c2ccc(Cl)c([N+](=O)[O-])c2)c1 | 16.4µM* | -4.0% | -13.3% | ? | 20.6µM* | ?
Cc1[nH]c2ccccc2c1C(=O)CSc1nc2ccccc2[nH]1 | 20.6µM* | -5.4% | -23.4% | -0.1% | i | -20.3%
CCOc1cc2[nH]c(=S)n(CC3CCCO3)c(=O)c2cc1OCC (stereo not given) | 11.6µM* | -4.3% | 1.0% | 17.9% | ? | 3.7%
